Only some compounds are listed: those with a hit (about 0.4% of all), similar ones and a draw of the others.
aGlu spleen mod: qHTS Assay for Inhibitors and Activators of Human alpha-Glucosidase From Spleen Homogenate; Lysosomal alpha-glucosidase (Homo sapiens), P10253; human spleen homogenate, 4-MU-alpha-glucoside fluorescence; Potency, µM (doses to about 79.9 µM), without a hit: at the highest dose activity change, negative = inhibition, most hits filed as inhibitors; 0.006% of 240,000 active; AID 2112, 2009;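 note: potency is the fitted concentration of half-maximal effect; 0% = enzyme with vehicle and -100% = no enzyme basal signal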
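Compounds were titrated against alpha-glucosidase in spleen homogenate at pH 5.0, with 1 mM 4-methylumbelliferyl substrate for 40 min at 37 C. Reactions were quenched with pH 10 NaOH/glycine and fluorescence measured.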
GAA inhib: qHTS Assay for Inhibitors of Human alpha-Glucosidase as a Potential Chaperone Treatment of Pompe Disease | purified human GAA, 4-MU-alpha-glucoside fluorescence | Potency, µM (series often up to 76.9 µM), inactives show top-dose activity change, negative = inhibition, most hits filed as inhibitors | 0.005% of 200,000 active | AID 1466, 2008;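 note: potency is the fitted concentration of half-maximal effect; plate controls were uninhibited enzyme wells for no effect and no-enzyme background for full effect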
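Fluorogenic assay: 4 nM human alpha-glucosidase with 400 uM 4-methylumbelliferyl-alpha-D-pyranoside in 50 mM citrate/phosphate, 0.005% Tween-20, pH 5.0, 20 min at room temperature. Compounds tested up to 77 uM; AC50 from Hill fits.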
GAA glycogen mod: qHTS Assay for Inhibitors and Activators of Human alpha-Glucosidase Cleavage of Glycogen; 0.38% of 300,000 active; recombinant GAA, glycogen substrate, Amplex Red glucose oxidase fluorescence; Lysosomal alpha-glucosidase (Homo sapiens), P10253; Potency, µM (top dose mostly 76.4 µM), without a hit: at the top dose activity change, negative = inhibition, most hits filed as inhibitors;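 note: potency is the fitted concentration of half-maximal effect; 0% = full enzyme reaction and -100% = no-enzyme basal signal; the screen sought inhibitors and activators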
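Natural-substrate format: glycogen cleavage by 4 nM human enzyme, glucose read by Amplex Red coupling (Ex 573, Em 610 nm). Normalized to enzyme and no-enzyme controls.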
aGal spleen mod: qHTS Assay for Inhibitors and Activators of Human alpha-Galactosidase From Spleen Homogenate; AID 2107, 2009; Potency, µM (top dose mostly 80 µM), for the others: at the highest dose activity change, negative = inhibition, most hits filed as inhibitors; 0.008% of 240,000 active; human spleen homogenate, 4MU-alpha-Gal fluorescence, 40 min; Alpha-galactosidase A (Homo sapiens), P06280;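 note: potency is the fitted concentration of half-maximal effect; 0% = enzyme with vehicle and -100% = no enzyme basal signal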
Target sequence (P06280 32-429 limits assumed): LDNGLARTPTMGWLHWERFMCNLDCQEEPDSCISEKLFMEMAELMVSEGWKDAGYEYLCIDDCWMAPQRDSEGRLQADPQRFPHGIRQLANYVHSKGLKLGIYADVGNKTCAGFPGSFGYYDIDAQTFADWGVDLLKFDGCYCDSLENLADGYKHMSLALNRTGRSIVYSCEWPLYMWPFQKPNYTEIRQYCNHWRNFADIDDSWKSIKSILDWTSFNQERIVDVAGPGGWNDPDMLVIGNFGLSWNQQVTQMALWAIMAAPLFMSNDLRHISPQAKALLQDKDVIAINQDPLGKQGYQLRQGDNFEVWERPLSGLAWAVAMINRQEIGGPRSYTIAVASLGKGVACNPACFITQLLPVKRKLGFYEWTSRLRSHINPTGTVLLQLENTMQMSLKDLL
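Fluorogenic readout (Ex 365/Em 440 nm) of 4-methylumbelliferone released from 1 mM 4-MU-alpha-galactoside by spleen homogenate, 40 min at 37C, pH 5.0. Data normalized to no-enzyme and enzyme controls; Hill-equation AC50 from compound titrations.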
GLA inh pH 4.5: qHTS Assay for Inhibitors of Human alpha-Galactosidase at pH 4.5. AID 1467, 2008. Alpha-galactosidase A (Homo sapiens), P06280. purified enzyme, 4-MU-alpha-Gal fluorescence, pH 4.5. 230,000 tested, under 10 active. activity change, negative = inhibition, % at 105 µM;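 note: 0% = full activity with enzyme and -100% = basal without enzyme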
* = called active by the depositor; ? = inconclusive; nt = no result shown; [ ] = remark or other dose. Calls come from the whole dose curve; as a rule, active = well fitted curve in the direction sought with a large enough effect; inconclusive = small, poorly fitted or top-dose-only effect, or another doubt; inactive = no such curve, though single readings can be large; an effect the other way counts as inactive or inconclusive.

SMILES	aGlu spleen mod	GAA inhib	GAA glycogen mod	aGal spleen mod	GLA inh pH 4.5
CNC(=O)C1C(=S)NC(N)=C(C#N)C1c1ccccc1 (stereo not given)	2%	1%	22µM*	2%	4
CN(C)c1nc(-c2cccnc2)nc2ccccc12	-6%	nt	nt	28µM*	nt
CCCn1c(CNC(=O)c2ccc(F)cc2)nc2ccccc21	nt	nt	16%[76.3 µM]	nt	nt
NC(N)=Nc1nc2ccc(Cl)cc2c(=O)[nH]1	-14%	3%	15%	-7%	-2
CC(C)(O)C(=O)N/N=C\c1ccc(OC/C=C/c2ccccc2)cc1	nt	nt	1%[76.3 µM]	nt	nt
CCOC(=O)Nc1sc(NS(=O)(=O)c2ccc(C)cc2)nc1C	-2%	?	28µM*	-8%	8
CCOC(=O)NC1(NCc2ccccc2)Oc2ccccc2O1	1%	4%	16µM*	5%	-4
O=C1OCC(CO)(CO)N=C1NNc1ccccc1[N+](=O)[O-]	-15%	nt	?	-4%	-2
O=C(c1cccc2ccccc12)N1CCN(Cc2ccccc2F)CC1	nt	nt	-6%[76.3 µM]	nt	nt
COC(=O)CCC(=O)CN	12%	0%[15.4 µM]	4%	8%	-4
OCC1CCCN(C(=S)Nc2ccc(OC(F)F)cc2)C1 (stereo not given)	-7%	3%	12%	2%	-1
O=C(O)c1cc(-c2ccc(/C=N/Nc3ccc(Cl)cc3)o2)ccc1Cl	-12%	3%	28µM*	-16%	5
O=S(=O)(NCc1ccco1)c1cccc(S(=O)(=O)N2CCOCC2)c1	1%	-5%	-2%	2%	9
Cc1ccc(O)c(NC(=O)c2cccc(NC(=O)c3ccco3)c2)c1	1%	-6%	13µM*	5%	6
CN(C)c1ccc(N/C=C/C(=O)c2ccccc2)cc1	5%	-13%	14µM*	-14%	3
CCCc1cc(=O)[nH]c(Nc2cccc(Cl)c2Cl)n1	nt	nt	-8%[76.3 µM]	nt	nt
COc1cccc(N2C(=O)CC(Nc3ccc(N4CCOCC4)cc3)C2=O)c1 (stereo not given)	-7%	0%	3.5µM*	8%	2
Cc1ccn2c(Nc3ccccc3C)c(-c3ccccn3)nc2c1	-5%	0%	4µM*	0%	0
Cc1[nH]c2ccccc2c1/C=N/NS(=O)(=O)c1ccccc1	11%	1%	?	1%	-2
COC(=O)c1[nH]c2cc(OC)ccc2c1N	7%	4%	35µM*	9%	4
CCOC(=O)c1c(OCC)[nH]c2ccc(O)cc12	-4%	-4%	6.3µM*	4%	5
O=[N+]([O-])/C(C=Nc1ccccc1O)=C\Nc1ccccc1O	-1%	nt	3.5µM*	-8%	-5
CCOC(=O)c1oc2c(O)c(O)ccc2c(=O)c1-c1nncn1-c1ccccc1	-6%	-12%	35µM*	0%	-8
Cc1nnc(N/N=C/c2cc([N+](=O)[O-])c(N3CCC(C)CC3)cc2N2CCC(C)CC2)n1N	-7%	?	31µM*	1%	-11
COc1cc(/C=N/N=C(\N)c2nonc2N)ccc1O	-5%	-12%	32µM*	14%	-6[21.1 µM]
SMILES	aGlu spleen mod	GAA inhib	GAA glycogen mod	aGal spleen mod	GLA inh pH 4.5
Clc1cccc(-c2nc3ccccn3c2Nc2ccc3c(c2)OCCO3)c1	nt	nt	4µM*	nt	nt
O=C(C[n+]1cc(-c2ccc(Cl)c(Cl)c2)n2c1CCC2)N1c2ccccc2Sc2ccccc21	-4%	?	5%	-3%	-7
CC(C)c1ccc(Nc2c(-c3ccccn3)nc3ccccn23)cc1	nt	nt	5.6µM*	nt	nt
CCOC(=O)NC1(NCC(C)C)Oc2ccccc2O1	-4%	-3%	?	0%	5
O=C(NCc1ccccc1)Nc1cccn(Cc2ccccc2F)c1=O	-2%	-12%	-1%	-7%	-1
Cc1cccn2c(CN3CCSCC3)c(C(=O)N3CCOCC3)nc12	-19%	-5%	-7%	2%	3
COc1ccc(-c2cc(Nc3ccccc3NC(=O)C(F)(F)F)n(CCC#N)n2)cc1	-3%	-1%	35µM*	4%	0
O=c1cc(-c2ccccc2)oc2cc(O)c(O)c(O)c12	9%	nt	nt	11%	-14
COc1ccc(NC(=S)N/N=C2\CC(C)(C)Oc3ccc(O)cc32)cc1	-2%	-5%	8.9µM*	-4%	-3
NNC(=O)c1nc(-c2ccccc2)n2c1CCCCC2	-8%	3%	18µM*	2%	3
Oc1[nH]c2ccccc2c1C=Nc1ccc2c(c1)OCCO2	-10%	-3%	32µM*	-10%	-7
O=C(COc1ccc([N+](=O)[O-])cc1)NNC(=O)c1cccnc1	nt	nt	6%	nt	nt
O=C(NNS(=O)(=O)c1ccccc1)c1cc2cc3ccccc3nc2s1	-6%	6%	22µM*	2%	-5
Cc1ccc(-n2nc(C)c3c2OC(N)=C(C#N)C3c2ccco2)cc1 (stereo not given)	-6%	2%	?	0%	-5
O=C(c1ccc(S(=O)(=O)N2CCCCCC2)cc1)N(c1ccccn1)C1CCCCC1	-7%	6%	5%	6%	-2
Nc1nc(C2CCOCC2)cs1	0%	nt	6%	1%	2
Cc1[nH]n(-c2cccc3ccccc23)c(=O)c1/C=N/c1sc2c(c1C#N)CCC2	4%	-15%	20µM*	9%	-7
Oc1ccc(Nc2nc(-c3ccc4ccccc4c3)cs2)cc1	10%	?	5.6µM*	10%	2
C/C(=N\Nc1nc2ccccc2[nH]1)c1ccc2c(c1)OCO2	-7%	5%	?	-10%	1
Cc1ccc(Nc2nc(-c3c(C)nc4ccccn34)cs2)cc1	6%	-7%	28µM*	9%	-7
O=C(NNC(=S)NC1CCCCC1)c1ccc(Cl)s1	-14%	?	50µM*	3%	0
COC(=O)c1cc(NCc2ccc3c(c2)OCO3)ccc1N1CCOCC1	-5%	-7%	?	4%	-2
Oc1ccc(-c2nc3ccccn3c2Nc2ccc3c(c2)OCCO3)cc1	nt	nt	13µM*	nt	nt
O=c1cc(-c2cccc(F)c2)[nH]c2cc(F)ccc12	-2%[119 µM]	nt	nt	-11%[119 µM]	-7
